Screening data as filed in PubChem BioAssay.
SSB-PriA inh: inhibitors of Klebsiella pneumoniae PriA binding to SSB C-terminal tail, primary screen, biochemical, AlphaScreen; PriA–SSB C-terminal tail interaction (Klebsiella pneumoniae); AlphaScreen SSBct-PriA binding, biotinylated peptide; inhibition, % at 33 µM; hit rate 0.6% among 430,000; in the data active = inhibition mostly above about 37%, no sharp cut-off; inactive = mostly below about 20%;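 note: plate controls were negative control peptide for no effect and reference peptide for full effect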
BJeLR viability: MLPCN primary cell-based screen for lethality selective to Ras in HRASV12 cells; BJeLR (HRASV12) viability, CellTiter-Glo ATP luminescence, 48 h; hit rate 0.17% among 300,000; AID 1554, 2009; inhibition, % (test concentration not listed); in the data active = inhibition above about 50%
3CLpro inhibitor: SARS-CoV 3CLpro protease inhibitors, primary screen, biochemical, quenched FRET | Replicase polyprotein 1ab (Severe acute respiratory syndrome coronavirus), P0C6X7 | recombinant SARS-CoV 3CLpro, quenched FRET peptide cleavage | inhibition, % at 6 µM | hit rate 0.14% among 290,000 | AID 1706, 2009; in the data active = inhibition above about 12%
An asterisk follows results filed as active; i = inactive; / = not tested or not shown; ! = a repeat was not active. The list is not random: actives were taken first. Their share in the collection is about 0.78%.

SMILES	SSB-PriA inh	BJeLR viability	3CLpro inhibitor
CN(C)CCCN(C(=O)c1ccc(S(=O)(=O)N2CCCc3ccccc32)cc1)c1nc2c(Cl)cccc2s1	39*	/	/
CN(N=Cc1cccc2cccnc12)c1ccc([N+](=O)[O-])cc1[N+](=O)[O-]	-12	/	/
CCC(C)NC(=O)c1ccc([N+](=O)[O-])c(Cl)c1 (stereo unspecified)	0	7	-4
Cc1cccc(NC(=S)NN=C2CC(C)(C)Oc3ccc(O)cc32)c1	47*	/	/
COc1ccc(Nc2nc(Nc3ccc(F)cc3)nc(N3CCOCC3)n2)cc1OC	37*	/	/
O=C(Nc1nc(-c2ccccn2)cs1)c1ccc(Cl)cc1[N+](=O)[O-]	110*	/	/
CS(=O)(=O)c1cccc2sc(N3CCN(C(=O)c4ccco4)CC3)nc12	-12	/	/
CCc1ccccc1NC(=O)CSc1nnc(-c2ccccn2)n1Cc1ccco1	54*	/	/
COc1ccc(C2CCCCN(C(=O)c3ccc4nccnc4c3)C2)cc1 (stereo unspecified)	-1	/	/
COc1ccc(-c2cn3c(CCC(=O)Nc4ccc5c(c4)OCO5)csc3n2)cc1	38*	/	/
Cc1ccc2nc(NC(=O)c3ccc(=O)n(C)n3)sc2c1	-6	/	/
CCOC(=O)c1c(NC(=O)C(C)Sc2cn(CCNC(=O)c3ccc(Cl)cc3Cl)c3ccccc23)sc2c1CCC2 (stereo unspecified)	-15	/	/
CCNC(=O)CN1C(=O)NC2(CCOc3ccccc32)C1=O (stereo unspecified)	-8	-5	0
CC(=O)N1CCc2ccc(NS(=O)(=O)c3cccs3)cc2C1	-3	/	/
CN1CCN(c2ccc(NC(=O)Oc3ccccc3)cc2)CC1	5	3	2
Cc1ccccc1N(C(=O)Cn1nnc2ccccc21)C(C(=O)NCc1ccco1)c1ccncc1 (stereo unspecified)	0	2	0
Cc1ccccc1Cn1cnc2c(cnn2CCNC(=O)CC(C)(C)C)c1=O	-17	/	/
C=CCn1c(CCNC(=O)c2ccccc2F)nnc1SCC(=O)Nc1ccccc1F	0	-3	-3
O=C(Cn1c(S(=O)(=O)Cc2ccccc2)nc2ccccc21)N1CCN(c2ccccc2)CC1	54*	/	/
CN(C)c1cccc(C(=O)N2CCC(CSCc3ccco3)CC2)c1	29*	/	/
COc1ccc(-c2noc(CCC(=O)NCc3cccnc3)n2)cc1	-12	-1	1
O=C(N[C@@H](Cc1ccccc1)C(=O)O)c1ccc(C(F)(F)F)cc1	-4	-5	5
Cc1nn(-c2cccc(Cl)c2)c2nc(-c3ccco3)cc(C(=O)O)c12	-5	3	6
COCCN1CCCc2ccc(NC(=O)c3cccc(Br)c3)cc21	56*	/	/
N#CC(=C1Nc2ccccc2N1)c1sc2ccccc2c1Cl	-2	/	/
SMILES	SSB-PriA inh	BJeLR viability	3CLpro inhibitor
COc1cccc(/C=N/Nc2ncnc3scc(-c4ccccc4)c23)c1O	/	70*	2
O=C(O)CSc1c(-c2ccccc2)[nH]c2ccccc12	16	-6	5
Cc1ccc(S(=O)(=O)/C(=C\c2ccccc2)NC(=O)c2ccccc2)cc1	-11	/	/
c1ccc(Cc2nnc(-c3csc4c3CCCC4)o2)cc1	-23	/	/
Cc1ccc(CN(CC(O)COc2cccc3[nH]cc(C)c23)C(C)(C)C)cc1 (stereo unspecified)	1	-22	1
CCn1nccc1C(=O)Nc1ccc(F)cc1	1	/	/
O=C(NCCn1ncccc1=O)[C@H]1CCCN(c2ccc(-n3cncn3)nn2)C1	-5	/	/
Cc1ccccc1NC1=C(C(=O)c2ccccc2)N(C)S(=O)(=O)c2ccccc21	1	10	-4
Cc1cc(C)c(S(=O)(=O)N=C2C=CC(=NS(=O)(=O)c3c(C)cc(C)cc3C)c3ccccc32)c(C)c1	-13	/	/
COCCN1CCCc2ccc(NS(=O)(=O)Cc3cccc(C)c3)cc21	40*	/	/
NNc1nc2ccccc2[nH]c1=O	38*	/	/
CC(=O)Nc1ccc(C=NNc2ccc([N+](=O)[O-])cc2S(=O)(=O)Nc2ccccc2C(=O)O)cc1	-13	/	/
CN(C)c1ccc(C=NS(=O)(=O)CCc2ccccc2)cc1	3	/	/
COc1cc(/C=C2/CC/C(=C/c3ccc(O)c(OC)c3)C2=O)ccc1O	3	21	6
CC(CC(=O)NCC(C)C)=NNC(=O)COc1cc(C)c(Br)cc1Br	-15	/	/
O=C(Nc1ccc2c(c1)N(C(=O)c1cccs1)CCC2)C1CCCC1	-4	/	/
O=[N+]([O-])c1cc(F)c(N2CCCCCC2)cc1N1CCc2ccccc2C1	55*	/	/
CC(C)(C)OC(=O)N1CCC(c2cc(-c3cccs3)n[nH]2)CC1	-4	9	1
O=c1cccc2n1Cc1cc3ccccc3nc1-2	-5	3	-1
Cn1c(C(=O)Nc2nc(-c3ccccn3)cs2)cc2ccccc21	93*	/	/
O=C(C1COc2ccccc2O1)N(CCCn1ccnc1)c1nc2ccc(F)cc2s1 (stereo unspecified)	69	/	/
O=C(COC(=O)c1ccc(O)cc1)Nc1nnc(-c2ccccc2)o1	59*	/	/
COc1cc(S(=O)(=O)Nc2cccnc2)c(C)cc1Br	4	/	/
O=[N+]([O-])c1ccc(C[n+]2cccc3ccc4cccnc4c32)cc1	90*	22	-3
O=C(Cc1ccccc1)NCCS(=O)(=O)N1CCN(c2cccc(Cl)c2)CC1	-2	4	/
SMILES	SSB-PriA inh	BJeLR viability	3CLpro inhibitor
O=S(=O)(NCCS(=O)(=O)N1CCN(c2ccccc2)CC1)c1cccs1	-11	/	/
O=C(CNC(=O)C1COc2ccccc2O1)N/N=C/c1ccc(Cl)cc1 (stereo unspecified)	i	/	/
COc1ccc(N2C(=O)/C(=C\c3ccc(-c4ccc(Cl)cc4Cl)o3)SC2=S)cc1	-8	/	/
Cn1nc(CNC(=O)Nc2ccc(Cl)c(Cl)c2)cc1C1CC1	-4	/	/
CCCCCn1c(NS(=O)(=O)c2ccc(Cl)cc2)c(S(=O)(=O)c2ccc(C)cc2)c2nc3ccccc3nc21	43	/	/
Cc1nn(-c2ccccc2)c(N2CCCC2)c1C=NNc1ccc(S(N)(=O)=O)cc1[N+](=O)[O-]	80*	/	/
O=C(CSc1nccn1-c1ccc(F)cc1)NCc1ccc(F)cc1	6	6	-5
Cc1cc(C)c(S(=O)(=O)N(C)c2ccsc2C(=O)NCc2ccccc2F)c(C)c1	-9	/	/
CCN(c1ccc(NS(=O)(=O)c2cc(Cl)ccc2Cl)cc1)C(C)C	40*	10	4
COc1ccccc1NC(=O)CSc1nnc(-c2ccccn2)n1Cc1ccco1	63*	-7	4
CCCN1CCCc2cc(CCNC(=O)C(=O)NCC)ccc21	24	/	/
CCCN1CCCc2cc(CCNS(=O)(=O)c3ccc(Br)cc3)ccc21	52*	/	/
CCC(O)=C1C(=O)CCCC1=NCc1nc2ccccc2[nH]1	-3	/	/
Brc1ccc(-c2cn3nc4c(nc3n2)CCCC4)cc1	-3	5	-1
CCCCCCN1C=CC(=C2C(=O)c3ccccc3C2=O)C=C1	-21	16	-2
CCn1c(=O)c(C(=O)CN2c3ccccc3CC2C)c(N)n(Cc2ccccc2)c1=O (stereo unspecified)	39*	-3	1
O=C(CCCn1nc(-c2ccccc2)ccc1=O)Nc1cccc(C(F)(F)F)c1	-2	/	/
Cc1cc(C(=O)Nc2nc(-c3ccccn3)cs2)n(C)n1	118*	/	/
O=C(Nc1c2c(nn1-c1nc3ccccc3s1)CCC2)c1cccs1	-9	/	/
CC(NC(=O)Oc1ccccc1)C(c1cccs1)N1CCN(c2ccccc2F)CC1 (stereo unspecified)	-19	/	/
